Compound activity (PubChem BioAssay)
Most compounds without a hit are left out; they make up all but 5.4% or so of the library.
LASV entry inh – inhibitors of Lassa virus binding or cell entry; hit rate 1.2% among 300,000; Potency, µM (doses to about 37.9 µM), inactives show top-dose activity change, negative = inhibition, most hits filed as inhibitors; Lassa virus pseudotype entry inhibition, cell reporter; AID 540256; calls by dose curve; tested in HEK293 cells; note: nearly all actives have a fitted effect of over 50% in size
FMDV antiviral – antivirals against foot and mouth disease virus; Potency, µM (highest dose often 57.9 µM), for inactives: top-dose activity change, negative = inhibition, actives largely listed as inhibitors; FMDV antiviral cell-based qHTS; AID 1159524; hit rate 1.2% among 410,000; calls by dose curve; tested in HEK293T cells; note: read-out not given here; nearly all actives have a fitted effect of over 45% in size
Sm TGR inh – blocks Schistosoma mansoni thioredoxin glutathione reductase. purified TGR, DTNB reduction, TNB absorbance 405 nm. Q962Y6. AID 485364. hit rate 3% among 360,000. Potency, µM (titrated, usually from 114 µM), for inactives: top-dose activity change, negative = inhibition, hits mostly inhibitors; active = well fitted inhibition curve with a large enough effect; inconclusive = small, poorly fitted or top-dose-only effect; inactive = no such curve, though single readings can be large or run the other way; note: nearly all actives have a fitted effect of over 60% in size
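TGR 20 nM + NADPH 100 uM (dispensed conc.), cpd preinc 15 min RT; start with NADPH (500 uM addition) then DTNB (15 mM addition). Kinetic TNB absorbance, 405 nm filter. Four-parameter Hill fit across titration.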
VACV mCherry inh – vaccinia inhibition (mCherry reporter); hit rate 0.63% among 310,000; Potency, µM (top dose mostly 36.5 µM), for the others: at the highest dose activity change, negative = inhibition, most hits filed as inhibitors; Vaccinia virus mCherry reporter infection, fluorescence; calls by dose curve; tested in A549 cells; note: nearly all actives have a fitted effect of over 35% in size
Vaccinia Venus – vaccinia inhibition (Venus reporter) | Vaccinia virus Venus reporter expression, fluorescence | Potency, µM (series often up to 36.5 µM), inactives show top-dose activity change, negative = inhibition, usual class: inhibitors | AID 720580 | hit rate 0.46% among 330,000; calls by dose curve; tested in A549 cells; note: nearly all actives have a fitted effect of over 30% in size
Marburg entry inh – blocks Marburg virus binding to or entry into cells; Potency, µM (top dose mostly 37.8 µM), inactives show top-dose activity change, negative = inhibition, hits mostly inhibitors; Marburg virus pseudotyped entry inhibition, cell reporter; hit rate 1.8% among 300,000; AID 540276; calls by dose curve; tested in HEK293 cells
Starred values were filed as active, the others as inactive; i = inactive; ? = inconclusive; / = not tested or not shown; [ ] = dose if it differs, or a comment. % is set by controls: 0 for no effect and ±100 for the full control effect; potency is the fitted concentration of half-maximal effect.

SMILES	LASV entry inh	FMDV antiviral	Sm TGR inh	VACV mCherry inh	Vaccinia Venus	Marburg entry inh
Nc1nc(N)c2cc(Sc3cccc(C(F)(F)F)c3)ccc2n1	/	?	/	7.1µM*	5µM*	/
CC(Cc1ccccc1)NC(=O)CC(c1ccccc1)c1ccccc1O (stereo unspecified)	5.6µM*	-29%	3%	-24%	-17%	?
COc1cccc(CNC(=O)c2ccc(NC(=O)N3CC(C)Sc4ccccc43)cc2)c1 (stereo unspecified)	-7%[46.1 µM]	0%	5%	-30%	-26%	1%[46.1 µM]
CC(=N)c1c(O)c2ccccc2oc1=O	/	42%	12%	/	/	/
Cc1cccc(NC(=O)CSc2cn[nH]n2)c1	-11%[46.1 µM]	4%	2%	-20%	5%	?
COc1ccc(OC)c(C2CC(=O)N3CN(c4ccc(C)c(Cl)c4)CSC3=C2C#N)c1 (stereo unspecified)	/	0%	20µM*	-20%	16%	-2%
COC(=O)CCCC1=CC2=C(c3ccccc3)C(=O)C(C)(OC(=O)C3CCCC3)C(=O)C2=CN1CC1CC1 (stereo unspecified)	/	-2%	28µM*	i	-2%	/
Nc1c(-c2nc(-c3ccc(Cl)cc3)cs2)c2ccccn2c1C(=O)c1ccc2c(c1)OCO2	4%[46.1 µM]	-4%	0%	1%	0%	-15%[46.1 µM]
O=[N+]([O-])c1cc(C(F)(F)F)ccc1N1CCN(S(=O)(=O)c2ccc3ccccc3c2)CC1	-20%	?	-1%	/	?	11µM*
Cc1cc(C)c(CN2CCN(C(=O)Cn3cnc4c(NCc5ccccc5)ncnc43)CC2)c(C)c1	/	8.9µM*	/	?	?	/
COc1ccc(CN2CCOc3c(cc(-c4cccc(OC)n4)cc3OC)C2)c(O)c1	/	-2%	/	i	0%	/
CCCCCCCCCC[n+]1ccc(/C=C/c2c(C)[nH]c3ccccc23)c2ccccc21	/	/	/	i	i	/
CC(=O)c1c(-c2ccccc2)[nH]c2ccccc12	-15%	0%	-18%	?	-27%	-22%
O=C(CSc1nc(-c2ccncc2)nn1CC(=O)N1CCCCC1)NC1CCCC1	24%	-25%	40µM*	i	-13%	9%
O=C(NCCc1nc2ccccc2[nH]1)c1ccco1	-9%	0%	8%	/	/	18%
O=C(Cn1ncc2c3ccccc3n(Cc3ccccc3)c2c1=O)Nc1ccccc1C(F)(F)F	-12%[46.1 µM]	-7%	1%	3%	4%	?
COc1ccc(N2CC(C(=O)Nc3nnc(SCC(=O)NCc4ccco4)s3)CC2=O)cc1 (stereo unspecified)	6%	-13%	28µM*	-1%	7%	-9%
CC(C)Oc1ccc(CNC(=O)Cn2nc(N3CCN(c4ccccc4)CC3)ccc2=O)cc1	-22%[46.1 µM]	?	-8%	-10%	-8%	/
Oc1cc2c(cc1O)[C@H]1c3ccccc3CN[C@H]1CC2	/	-4%	/	-5%	-17%	16µM*
O=C(CC1C(=O)CCCC1=O)c1ccccc1	-17%	?	40µM*	-13%	-4%	?
COc1ccc(OC)c(C2CC(=O)N3CN(c4cccc(Cl)c4C)CSC3=C2C#N)c1 (stereo unspecified)	/	-6%	10µM*	51%	6%	/
Cc1ccc(S(=O)(=O)N2CCCc3cc(NS(=O)(=O)c4ccccc4)ccc32)cc1	10µM*	1%	10%	-4%	-12%	/
COc1ccc(N(C(=O)c2cccc(C)c2)S(=O)(=O)c2ccc3c(c2)n(C)c(=O)n3C)cc1	?	0.028µM*	4%	-21%	-19%	-27%[46.1 µM]
N#CC(C#N)=Cc1ccc(OCC(=O)N2CCOCC2)cc1	/	-5%	2.5µM*	-8%	2%	-18%[46.1 µM]
CCn1c(C)nc2cc(C(=O)OC(C(F)(F)C(F)F)C(F)(F)C(F)F)ccc21	?	-11%	-5%	-24%	-8%	14µM*
SMILES	LASV entry inh	FMDV antiviral	Sm TGR inh	VACV mCherry inh	Vaccinia Venus	Marburg entry inh
N=c1nc2n(cc1F)C1OC(CO)C(O)C1O2 (stereo unspecified)	-21%[46.1 µM]	-18%	/	5.6µM*	?	-24%
COC(=O)c1ccccc1NC(=O)c1ccc2c(c1)OCCO2	-3%	19%	17%	i	-2%	2%[46.1 µM]
COc1ccccc1-c1nnc(SCC(=O)Nc2nc(-c3ccccc3)cs2)n1C	23µM*	32µM*	1%	/	/	23µM*
Cc1ccc(S(=O)(=O)N(C)c2ccc(C(=O)N3CCN(Cc4ccc5c(c4)OCO5)CC3)cc2)cc1	?	16µM*	0%	/	/	?
COC/C=C/C1=CC2=CC(=O)C(C)(OC(=O)c3cnc4ccccc4n3)C(=O)C2=CN1c1ccc(CO)cc1 (stereo unspecified)	/	/	45µM*	/	/	/
CC1(C)C(c2ccccc2)=NC(c2ccccc2)N1O (stereo unspecified)	0%	11%	0%	/	/	5%
CCOc1ccccc1-c1noc(CSc2nnc(-c3ccncc3)n2-c2ccc(F)cc2)n1	?	-20%	0%	i	-26%	?
CCn1c(C)nc([N+](=O)[O-])c1Sc1ccc(F)cc1	-9%	?	40µM*	/	/	-7%
CCOc1ccc2nc(N3CCCC(C(=O)Nc4cc(Cl)c(OC)cc4OC)C3)sc2c1 (stereo unspecified)	/	34%	-15%	-5%	-11%	?
COCCN1CCc2nc(SCC(=O)Nc3ccc(C)c(Cl)c3)[nH]c(=O)c2C1	17%[46.1 µM]	-10%	-3%	-10%	6%	-4%[46.1 µM]
O=C(Cc1cc(=O)[nH]c(=O)[nH]1)N1CCC(Cc2ccccc2)CC1	/	-16%	-3%	i	-15%	/
CC(C)CNc1ncnc2c1sc1nc(N3CCOCC3)c3c(c12)CC(C)(C)OC3	-8%	0%	-20%	/	4%	18%
